The text below walks through data of PubChem BioAssay (NCATS).

Several values for one entry are separate records, joined by “and”; a condition that tells them apart may be missing. Identical values can stand only once. Results filed as inconclusive are left out. A number with no mark means an inactive call. Activity calls are given as the source filed them. The call rests on the fitted dose curve; in most records, active means well fitted inhibition curve with a large enough effect; inconclusive means small, poorly fitted or top-dose-only effect; inactive means flat fitted curve, though single readings scatter.

For one assay, the system named is N140. Kind of assay: qHTS profiling for inhibitors of Plasmodium falciparum proliferation (AID 504749). Further: potency means the concentration at half of the fitted maximal effect. Conditions: P. falciparum in erythrocytes, SYBR Green DNA, 72 h; series mostly up to 28.7 µM. Put shortly:
(§1)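 Quantitative HTS: compounds pinned into medium, infected erythrocytes added (0.3% parasitemia, 2.5% hematocrit), 72 h culture at 37 C under 5% CO2. Saponin/Triton lysis with SYBR Green I, overnight RT, then fluorescence read.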

The next assay has as its system P93_24. The description is as above. Conditions: P. falciparum in erythrocytes, SYBR Green DNA, 72 h; series mostly up to 28.7 µM. Put shortly:
as §1

The next assay deals with P94_40. Described as above. The following applies: P. falciparum in erythrocytes, SYBR Green DNA, 72 h; series mostly up to 28.7 µM. The method in brief:
as §1

The subject of another assay is PAD. Described as above. The following applies: P. falciparum in erythrocytes, SYBR Green DNA, 72 h; series mostly up to 28.7 µM. The method in brief:
as §1

The test system of a further assay is PC15. The assay is described as above. The following applies: P. falciparum in erythrocytes, SYBR Green DNA, 72 h; series mostly up to 28.7 µM. Put shortly:
as §1

The next assay concerns PC26. The assay is described as above. Conditions: P. falciparum in erythrocytes, SYBR Green DNA, 72 h; series mostly up to 28.7 µM. The method in brief: as §1
The next assay concerns SC27B. The description is as above. Conditions: P. falciparum in erythrocytes, SYBR Green DNA, 72 h; series mostly up to 28.7 µM. The method in brief: as §1
A further assay deals with TAB109. Described as above. Conditions: P. falciparum in erythrocytes, SYBR Green DNA, 72 h; series mostly up to 28.7 µM. The method in brief: as §1
Another assay concerns TAB113. The description is as above. Conditions: P. falciparum in erythrocytes, SYBR Green DNA, 72 h; series mostly up to 28.7 µM. Put shortly: as §1
The test system of the next assay is TAB165. The description is as above. Conditions: P. falciparum in erythrocytes, SYBR Green DNA, 72 h; series mostly up to 28.7 µM. Put shortly:
as §1

In the next assay the test system is W2. The assay is described as above. The following applies: P. falciparum in erythrocytes, SYBR Green DNA, 72 h; series mostly up to 28.7 µM. Put shortly:
as §1

The test system of assay [1] is CRL-7250. Put plainly: Cytotoxic Profiling of Annotated Libraries Using Quantitative High-Throughput Screening (AID 1296008). Further: potency means the concentration at half of the fitted maximal effect. On max response: on the % scale 0 is the no-effect control and ±100 the full control effect. Conditions: Five cell lines viability, CellTiter-Glo ATP luminescence, 48-72 h; max response: hits give low values. Put shortly:
(§2)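 Compounds were pin-transferred onto cells and incubated 48 or 72 hr at 37 degree Celsius, 95% humidity. CellTiter-Glo was added, plates sat 10 min at room temperature, then ATP-coupled luminescence was imaged as the viability read-out.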

Another assay deals with HEK293. The assay is described as above. Conditions: Five cell lines viability, CellTiter-Glo ATP luminescence, 48-72 h; max response: hits give low values. Put shortly: as §2
Assay [2] has as its system HaCat. The assay is described as above. Conditions: Five cell lines viability, CellTiter-Glo ATP luminescence, 48-72 h; max response: hits give low values. The method in brief:
as §2

A further assay deals with KB-3-1. Described as above. Conditions: Five cell lines viability, CellTiter-Glo ATP luminescence, 48-72 h; max response: hits give low values. Put shortly:
as §2

A further assay relates to NIH3T3. Described as above. Conditions: Five cell lines viability, CellTiter-Glo ATP luminescence, 48-72 h; max response: hits give low values. The method in brief: as §2
Assay [3] deals with CRL-7250. Kind of assay: qHTS assay to identify novel small-molecules to repurpose for Merkel cell carcinoma treatment (AID 1296009). Conditions: MCC and control cell lines, CellTiter-Glo viability, 72 h; series mostly up to 44.8 µM. Put shortly:
(§3)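 Viability readout: ATP luminescence (CellTiter-Glo) after 72 hr drug exposure at 37 degree celsius. Dose-response format was 8 points for NPC and 11 points for MIPE; data normalized to in-plate controls.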

Assay [4] relates to HACAT. The description is as above. The following applies: MCC and control cell lines, CellTiter-Glo viability, 72 h; at 44.8 µM (top of the series) unless noted. The method in brief:
as §3

The next assay has as its system HEK293T. Described as above. The following applies: MCC and control cell lines, CellTiter-Glo viability, 72 h; at 44.8 µM (top of the series). Put shortly:
as §3

The next assay has as its system PC49. Put plainly: qHTS profiling for inhibitors of Plasmodium falciparum proliferation (AID 504749). Further: potency means the concentration at half of the fitted maximal effect. Conditions: P. falciparum in erythrocytes, SYBR Green DNA, 72 h; series mostly up to 28.7 µM. The method in brief: as §1
Further: nearly all actives have a fitted effect of over 60% in size.

With `CN1CCN(C(=O)O[C@H]2c3nccnc3C(=O)N2c2ccc(Cl)cn2)CC1`, the Potency entry in the assay on N140, with P93_24, in the assay on P94_40, in the assay on PAD, with PC15 and in the assay on PC26 was “inactive” throughout. For the same compound, the Potency entry with SC27B, with TAB109, in the assay on TAB113, with TAB165 and in the assay on W2 was “inactive” in each case. Moreover, the outcome with CRL-7250 [1], in the assay with HEK293, in the assay with HaCat [2], in the assay with CRL-7250 [3], in the assay with HACAT [4] and in the assay on HEK293T was inactive. Besides, the max response with HEK293 was 3.04%; with HaCat [2], -17.1%; in the assay with KB-3-1, 4.48%; with NIH3T3 it was -1.04% and -0.741%.

As to `CCCC(C)(COC(N)=O)COC(=O)NC(C)C` (stereo not drawn), the Potency result in the assay on N140, with P93_24, in the assay on P94_40, in the assay on PAD, in the assay on PC15 and in the assay on PC26 was “inactive” throughout. Also, the Potency result with PC49, in the assay on SC27B, with TAB109, in the assay with TAB113, in the assay with TAB165 and with W2 was “inactive” each time. Besides, the result in the assay with CRL-7250 [1], in the assay on HEK293, in the assay with KB-3-1, in the assay with NIH3T3, with CRL-7250 [3] and in the assay with HEK293T was inactive. Also, the max response in the assay on HEK293 is 0.0303%; in the assay on HaCat [2], -8.86% and 1.84%; with KB-3-1, -16.5%; in the assay with NIH3T3, -10.4%.

As to `CNCC(O)c1ccc(O)cc1` (stereo not drawn), the max response with CRL-7250 [1] is -6.88%; in the assay on HEK293, -14.1% and 1.65%; in the assay with KB-3-1, 12.6%; in the assay on NIH3T3, -18%. Moreover, the result in the assay on HaCat [2], in the assay on KB-3-1, with NIH3T3 and with HACAT [4] was inactive.

In the case of `CC(C)=CC1C(C(=O)OCc2cccc(Oc3ccccc3)c2)C1(C)C` (stereo not drawn), the Potency entry in the assay with N140, in the assay on P93_24, in the assay on P94_40, in the assay on PAD, in the assay on PC15 and in the assay on PC26 was “inactive” throughout. For the same compound, the Potency result with PC49, in the assay on SC27B, in the assay with TAB109, with TAB113 and in the assay with TAB165 was “inactive” in each case. The outcome in the assay with CRL-7250 [1], in the assay on HEK293, in the assay with NIH3T3, in the assay on CRL-7250 [3] and with HEK293T was inactive. In addition, the max response in the assay with HaCat [2] is 2.03%; with KB-3-1, 3.42%.

Turning to `c1ccc2c(c1)Nc1ccccc1S2`, the Potency entry in the assay with N140, with PC49, in the assay with SC27B and in the assay on TAB113 was “inactive” each time. Moreover, the Potency with W2 is 3.38 µM (active). The compound was called inactive in the assay with CRL-7250 [1], with HaCat [2], in the assay on CRL-7250 [3] and in the assay on HACAT [4]. For the same compound, the max response in the assay on HEK293 was -4.55%; in the assay on HaCat [2] it was -0.234%; in the assay on KB-3-1, 3% and -4.89%; in the assay on NIH3T3 it was -3.03% and 0.216%.

With `CC(C)CC(N(C)C)C1(c2ccc(Cl)cc2)CCC1` (stereo not drawn), the Potency result in the assay on N140, with P93_24, in the assay on P94_40, in the assay on PAD, in the assay on PC15 and with PC26 was “inactive” each time. For the same compound, the Potency entry in the assay on PC49, in the assay on SC27B, in the assay with TAB109, with TAB113, in the assay with TAB165 and with W2 was “inactive” throughout. The max response was 1.51% and -18.8% in the assay with CRL-7250 [1]; 3.97% and -10.6% with HEK293; -11.1% in the assay with HaCat [2]; 20.9% and 1.72% in the assay on KB-3-1; -0.177% in the assay on NIH3T3. For the same compound, the call in the assay on HaCat [2], with NIH3T3 and with HACAT [4] was inactive.

Turning to `Cc1cc(SCc2sc(-c3ccc(C(F)(F)F)c(F)c3)nc2C)ccc1OCC(=O)O`, the call with CRL-7250 [1], in the assay on HEK293, in the assay with HaCat [2], in the assay on KB-3-1, with NIH3T3 and in the assay with CRL-7250 [3] was inactive. The compound was called inactive with HACAT [4] and in the assay with HEK293T. For the same compound, the max response with HEK293 is -0.859%; with KB-3-1 it was -0.392%; in the assay on NIH3T3 it was 3.63%.

With `C[C@@H]1[C@@H](C(=O)C[C@H]2O[C@@H]3O[C@]4(C)CC[C@@H]5[C@H](C)CC[C@@H]([C@H]2C)[C@@]35OO4)O[C@@H]2O[C@]3(C)CC[C@H]4[C@H](C)CC[C@@H]1[C@@]24OO3`, the Potency in the assay with CRL-7250 [1] was 4.18 µM (active); in the assay with HEK293, 0.332 µM (active); in the assay with HaCat [2], 5.26 µM (active).

Take `O=C(O)C(=O)c1cn(Cc2ccccc2)c2ccc(-c3ccc(OC(F)(F)F)cc3)cc12`: the max response with CRL-7250 [1] is -5.5%; in the assay on HEK293, 3.18%; in the assay on HaCat [2], -0.483%; in the assay on NIH3T3, -16.9% and 4.93%. Moreover, the compound was called inactive with CRL-7250 [1], with HEK293, in the assay on HaCat [2], with KB-3-1, in the assay with CRL-7250 [3] and in the assay on HACAT [4]. Moreover, the call in the assay with HEK293T was inactive.

For `COc1ccc(C(CN(C)C)C2(O)CCCCC2)cc1` (stereo not drawn), the Potency result in the assay on P93_24, with P94_40, in the assay on PAD, in the assay with PC15, in the assay on PC49 and in the assay on SC27B was “inactive” throughout. The Potency result with TAB109, with TAB113 and in the assay on TAB165 was “inactive” each time. Besides, the Potency in the assay with W2 is 1.9 µM (active). Also, the max response with CRL-7250 [1] was -3.43% and 1.19%; in the assay with HEK293, 1.04%; in the assay on HaCat [2] it was 1.09% and -4.23%; in the assay on KB-3-1, 2.29% and -2.64%; with NIH3T3 it was 2.42%. For the same compound, the call in the assay on HEK293, in the assay with NIH3T3 and with HEK293T was inactive.

With `COC1(CS(=O)c2ccccc2)CCN(CCc2c[nH]c3ccc(F)cc23)CC1` (stereo not drawn), the max response was -22.3% in the assay with CRL-7250 [1]; -11.2% in the assay on HEK293; -21.9% in the assay on HaCat [2]; -9.1% in the assay on KB-3-1; -8% with NIH3T3.

As to `Oc1ccccc1-c1ccccc1`, the Potency entry in the assay on N140, with P93_24, with P94_40, with PAD, with PC15 and in the assay with PC26 was “inactive” each time. The Potency entry in the assay on PC49, in the assay with SC27B, in the assay on TAB109, in the assay with TAB113 and with TAB165 was “inactive” each time. Moreover, the compound was classed as inactive in the assay on CRL-7250 [1], in the assay with HEK293, with NIH3T3, in the assay with CRL-7250 [3] and in the assay with HEK293T. For the same compound, the max response with HaCat [2] is 1.64%; in the assay on KB-3-1, 2.06%.
